Records with an inconclusive call do not appear. Activity calls are given as the source filed them. How the source made its calls: active means hit-call score of the fitted dose curve at least 0.9, where 1 is the maximum; inconclusive means response in the unintended direction; inactive means score below 0.9.

A short description of the assay: ACEA_ER_AUC_viability: ACEA Biosciences xCELLigence Real-Time Cell Analysis on Estrogen Receptor Agonism for Viability (AID 2283782). The method, boiled down: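 Read-out: real-time electrical impedance (RT-CES) area under curve, loss of signal taken as reduced viability, normalized to DMSO baseline. T-47D cells, charcoal-stripped serum medium, compounds up to 100 uM final, continuous exposure, 80 h.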
`CCOC(=O)COC(=O)c1ccccc1C(=O)OCC`: the compound was called inactive. For `O=C(O)C(F)(F)OC(F)(F)C(F)(F)OC(F)(F)C(F)(F)C(F)(F)C(F)(F)F`, the compound was classed as inactive. As to `CCCCCc1cccc(=O)o1`, the outcome was inactive. For `CC1(C)CC(N)CC(C)(CN)C1` (configuration not stated), the call was inactive. By AC50 is commonly meant the concentration at which the activity in the assay is half-maximal. For the compound `O=C(O)c1ccco1`, the AC50 was 50 µM (active). `CC(=O)CCc1ccc(O)cc1`: the compound was classed as inactive. `Cc1ccc(C(C)(C)O)cc1`: the call was inactive. With `O=c1cc[nH]cc1`, the compound was called inactive. On to `CCC(C)(C)c1cc(O)c(C(C)(C)CC)cc1O`, for which the half-maximal activity concentration (AC50) is 72.7 µM (active). For the compound `CCOC(=O)CC(C)C`, the compound was called inactive. With `C[C@H](CCC(=O)O)[C@H]1CC[C@H]2[C@@H]3CC[C@@H]4C[C@H](O)CC[C@]4(C)[C@H]3CC[C@]12C`, the concentration at half-maximal activity (AC50) was 85.2 µM (active).

Turning to `C/C=C(\C)C(=O)OC/C=C(\C)CCC=C(C)C`, the AC50 was 78.2 µM (active). With `c1ccc(-c2nn[nH]n2)cc1`, the compound was classed as inactive. In the case of `CCOC(=O)C(=O)OCC`, the compound was called inactive. Turning to `CCO[Si](CCC#N)(OCC)OCC`, the compound was called inactive. For `C=C(C)C(=O)OCCC[Si](OC)(OC)OC`, the call was inactive. The same measure, in the same setting: under `NC(N)=NC(N)=NCCc1ccccc1` stands “inactive”; under `O=C(O)c1cccc(Cl)n1`, “inactive”. `CC(C)(O)CCc1ccccc1`: the outcome was inactive.

For the compound `CC(CO)(CO)[N+](=O)[O-]`, the result was inactive. Consider `CC(C)(O)C(=O)c1ccc(OCCO)cc1`, for which the outcome was inactive. Consider `Cc1cc(N)n(-c2ccccc2)n1`, for which the call was inactive.

In the case of `CC(=O)CCC(=O)O`, the call was inactive. With `O=C(O)c1cc2ccccc2cc1O`, the compound was classed as inactive. Consider `C1COCO1`, for which the outcome was inactive.

In the case of `CCCCCCOC(C)=O`, the half-maximal activity concentration (AC50) was 38.5 µM (active). `NC(=O)c1cnccn1`: the outcome was inactive. `C=CC(C)(CCC=C(C)C)OC(=O)CC` (configuration not stated): the AC50 is 50 µM (active).

For `CCOc1ccc(NC(C)=O)cc1`, the result was inactive.

As for `O=S1(=O)CC=CC1`, the call was inactive. With `O=S(=O)(O)c1cc(O)c(O)c(S(=O)(=O)O)c1`, the outcome was inactive. As to `COc1ccc(C(C)=O)cc1`, the outcome was inactive. On the same count and under the same terms, the value for `CC(C)COC(=O)c1ccccc1` was “inactive”; that for `CCCC1CCC(=O)CC1` was “inactive”; that for `C=CCOCC(O)CO` (configuration not stated) was “inactive”. Take `CCCC1CCOC(C)S1` (configuration not stated): the compound was called inactive. `CC1=CC[C@@H]2C[C@H]1C2(C)C`: the AC50 is 18.7 µM (active).

Values taken from PubChem BioAssay (EPA / NIEHS).
